Screens: PubChem BioAssay, National Center for Advancing Translational Sciences (NCATS)
Hits are enriched below; roughly 11% of the tested compounds scored in any of these assays.
L3MBTL1 block = inhibitors of human L3MBTL1 | Potency, µM (series often up to 57.1 µM), inactives show top-dose activity, negative = inhibition, hits mostly inhibitors | AlphaScreen L3MBTL1–H3K9me1 peptide binding | AID 485360 | actives 0.66% (n = 230,000) | Q9Y468; also: % is scaled to controls: 0 for no effect and ±100 for the full control effect; nearly all actives have a fitted effect of over 60% in size
Target sequence (Q9Y468 whole entry, looked up): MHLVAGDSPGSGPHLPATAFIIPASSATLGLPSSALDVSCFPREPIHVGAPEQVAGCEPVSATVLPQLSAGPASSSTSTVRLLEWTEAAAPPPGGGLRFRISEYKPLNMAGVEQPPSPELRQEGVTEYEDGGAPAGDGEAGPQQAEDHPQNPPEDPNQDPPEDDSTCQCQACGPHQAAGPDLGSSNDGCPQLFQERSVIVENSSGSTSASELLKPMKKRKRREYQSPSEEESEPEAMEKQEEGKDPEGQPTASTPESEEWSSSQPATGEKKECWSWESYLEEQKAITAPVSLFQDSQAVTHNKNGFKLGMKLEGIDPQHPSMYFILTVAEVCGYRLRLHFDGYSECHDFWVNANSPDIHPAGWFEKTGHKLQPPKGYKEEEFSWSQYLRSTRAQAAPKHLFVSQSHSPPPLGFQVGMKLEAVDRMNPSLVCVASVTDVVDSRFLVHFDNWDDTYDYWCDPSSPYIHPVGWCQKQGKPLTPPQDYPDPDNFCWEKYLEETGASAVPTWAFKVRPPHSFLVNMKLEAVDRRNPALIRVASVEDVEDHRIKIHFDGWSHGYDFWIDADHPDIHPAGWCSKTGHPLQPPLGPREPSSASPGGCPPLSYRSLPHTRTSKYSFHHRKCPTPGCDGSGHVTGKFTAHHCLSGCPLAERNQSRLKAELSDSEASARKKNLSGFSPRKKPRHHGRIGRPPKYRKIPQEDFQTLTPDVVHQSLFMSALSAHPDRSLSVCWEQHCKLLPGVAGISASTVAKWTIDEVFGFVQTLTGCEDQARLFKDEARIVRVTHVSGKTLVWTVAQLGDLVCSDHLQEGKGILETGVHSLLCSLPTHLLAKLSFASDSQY
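Read-out is AlphaScreen signal from streptavidin donor and nickel chelate acceptor beads (10 ug/mL final each) bridging L3MBTL1 (50 nM) and biotinylated K9-monomethylated H3(1-15) peptide (75 nM), after 30 min compound exposure at room temperature.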
BAZ2B block = blocks human BAZ2B | Q9UIF8 | AlphaScreen BAZ2B-H3K14Ac peptide displacement | Potency, µM (top dose mostly 114 µM), without a hit: at the top dose activity change, negative = inhibition, hits mostly inhibitors | actives 4.4% (n = 360,000); also: % is scaled to controls: 0 for no effect and ±100 for the full control effect; nearly all actives have a fitted effect of over 60% in size
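Complex of BAZ2B and biotin-H3K14Ac (50 nM apiece) forms over 30 min at RT, then faces library compounds up to 110 uM for another 30 min; AlphaScreen beads added, 20 min dark incubation, luminescence read.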
JMJD2A Tudor inh = inhibitors of human JMJD2A Tudor domain | actives 4.4% (n = 390,000) | Potency, µM (titrated, usually from 114 µM), inactives show top-dose activity change, negative = inhibition, most hits filed as inhibitors | AID 504339 | O75164 | AlphaScreen JMJD2A-Tudor / H3K4me3 peptide binding; also: % is scaled to controls: 0 for no effect and ±100 for the full control effect; nearly all actives have a fitted effect of over 50% in size
G9a inh = inhibitors of human histone lysine methyltransferase G9a; Q96KQ7; G9a H3K9 monomethylation, AlphaScreen, 2 h; AID 504332; Potency, µM (top dose mostly 102 µM), for the others: at the top dose activity, negative = inhibition, actives largely listed as inhibitors; actives 8.8% (n = 350,000); also: % is scaled to controls: 0 for no effect and ±100 for the full control effect; nearly all actives have a fitted effect of over 75% in size
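Chemiluminescent proximity detection of H3K9 monomethylation, read after 10 min bead incubation in the dark. Reaction: 20 nM G9a, 500 nM biotin-H3K9 peptide, 20 uM SAM cofactor, 2 h, room temperature, following 15 min enzyme-compound preincubation.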
HP1b chromo inh = HP1-beta chromodomain-methylated histone interaction inhibition. actives 0.56% (n = 390,000). AID 540317. Potency, µM (top dose mostly 114 µM), inactives show at the highest dose activity change, negative = inhibition, most hits filed as inhibitors. AlphaScreen HP1-beta / biotin-H3K9me3 peptide binding. P83916; also: nearly all actives have a fitted effect of over 70% in size
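HP1-beta protein (50 nM final) preincubated 30 min at room temperature with biotinylated H3(1-18)K9me3 peptide (50 nM) in PBS pH 7.4, 0.01% Tween-20, then compound added for 30 min. AlphaScreen streptavidin donor/nickel chelate acceptor beads (10 ug/mL final), 30 min dark, luminescence read.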
Starred values were filed as active, the others as inactive; ? = inconclusive; . = no result shown; [ ] = another dose, or the depositor's remark. Calls follow the shape of the dose curve; as a rule, active = well fitted inhibition curve with a large enough effect; inconclusive = small, poorly fitted or top-dose-only effect; inactive = no such curve, though single readings can be large or run the other way. Potency is read from the fitted curve at half-maximal effect.

SMILES | L3MBTL1 block | BAZ2B block | JMJD2A Tudor inh | G9a inh | HP1b chromo inh
CCCOCC(O)CCc1n[nH]c(=S)n1-c1ccccc1 (centres undefined) | 14% | -4% | 50µM* | . | 25%
Cc1c(N=CC=Nc2c(C)n(C)n(-c3ccccc3)c2=O)c(=O)n(-c2ccccc2)n1C | 8% | -3% | . | -9%[59 µM] | .
COC(=O)c1ccccc1NC(=O)Cn1c(=O)n(-c2ccc(C)cc2)c(=O)c2ccccc21 | . | 4% | 5% | 3%[59 µM] | 12%
O=Cc1ccc(OC(=O)C2CC(=O)N(c3ccc(F)cc3)C2)cc1 (centres undefined) | . | 4% | -7% | 50µM* | 39%
CCc1cccc(NC(=O)C(c2ccccc2)N2Cc3ccccc3C2=O)c1 (centres undefined) | . | -19% | -24% | -7%[59 µM] | -7%
COCCCNC(=S)N/N=C/c1ccc(N(C)C)cc1Cl | -7% | -3% | 5% | 8% | 23%
COc1ccccc1NS(=O)(=O)c1cc(NC(=O)Nc2cccc(C)c2)ccc1N1CCCCC1 | -8% | -3% | -24% | 25µM* | ?
Cc1ccc(S(=O)(=O)NCC(=O)NCC(=O)OCc2c(F)cccc2Cl)cc1 | -21% | 3% | -5% | 8.9µM* | 18%
O=C(O)C/C(=C\c1cccc(NC(=O)c2ccccc2Cl)c1)c1nc2ccccc2s1 | . | 79µM* | 35µM* | 36%[12.7 µM] | -1%
Cc1cccc(Cl)c1OCCCN1CCOCC1 | 3% | ? | 1.6µM* | 10µM* | ?
c1ccc(-c2cc(-c3ccc(N4CCOCC4)cc3)nc3ccccc23)cc1 | 67% | 27% | 57% | 35%[59 µM] | 141%
NS(=O)(=O)c1ccc(CCNC(=O)c2ccc(-c3ccccc3)cc2)cc1 | 6% | -28% | -1% | -3% | 41%
O=C(N/N=C/c1ccc2ncccc2c1)c1cccc([N+](=O)[O-])c1 | . | -39% | ? | 79µM* | 205%
Cc1ccccc1CN1CCC(n2nccc2NC(=O)CCCc2ccccc2)CC1 | . | -6% | -11% | 0%[0.0925 µM] | 37%
CS(=O)(=O)c1ccc(Cl)c(NC(=O)C2CC(=O)N(Cc3ccccc3)C2)c1 (centres undefined) | . | ? | 89µM* | 15%[59 µM] | -24%
CC(C)Nc1nc(Cl)nc(N(C#N)CN2C(=O)c3ccccc3C2=O)n1 | -8% | -8% | ? | 28µM* | -8%
Cc1ccc(C)c(Nc2nn3c(=O)c4ccc(C(=O)NCc5cccs5)cc4nc3s2)c1 | . | -10% | -16% | -1%[59 µM] | 0%
COc1ccc(CN2CCCC(CO)(Cc3ccc(F)cc3)C2)cc1C (centres undefined) | 4% | -1% | -13% | -1% | 19%
COc1ccc(NC(=O)CSc2nc3c(cc2C#N)CN(C)CC3)cc1 | . | -9% | -19% | 11µM* | -3%
COC(=O)/C=C1/S/C(=N/NC(=O)c2ccc(OC)cc2)NC1=O | . | -8%[57.1 µM] | -26% | 39% | 28%
O=C(Nc1ccccn1)c1ccc2ccccc2c1O | 3% | -20% | 12%[57.1 µM] | 32µM* | 57%
O=c1c2cc3c(cc2n(Cc2ccccc2)c(=O)n1Cc1nc(-c2ccccc2)no1)OCO3 | . | 2% | 3% | 1%[59 µM] | 50%
C[C@@H](C(=O)NCc1ccccc1)[C@@H]1C[C@@]1(C)[C@@H](NC(=O)OCc1ccccc1)c1ccccc1 | -9% | 0% | -18% | -25% | 36%
Cc1occc1C(=O)N1CCCC(N2CCN(c3ccccc3F)CC2)C1 (centres undefined) | . | -7% | -4% | -12%[12.7 µM] | 15%
COc1ccc(C2CC(=O)NC(NC(=O)c3ccc(Br)cc3)=N2)c(OC)c1OC (centres undefined) | . | -2% | -5% | -6%[59 µM] | 39%
SMILES | L3MBTL1 block | BAZ2B block | JMJD2A Tudor inh | G9a inh | HP1b chromo inh
Nc1nc(-c2ccccc2Cl)cs1 | . | . | -25% | . | ?
COc1cc(CN2CCCC(C(=O)c3ccc4c5c(cccc35)CC4)C2)cc(OC)c1O (centres undefined) | -13% | 40µM* | ? | 32µM* | -20%
COc1ccc(N=C2C(=Nc3ccc(OC)cc3)N(c3ccc(N(C)C)cc3)C(=S)N2c2ccc(OC)cc2)cc1 | . | 1.6µM* | 2.2µM* | 8.9µM* | ?
CCOc1ccccc1CNC(=O)c1cc2occc2n1C | ? | 45µM* | -35% | 25µM* | ?
COC(=O)/C=c1\sc2ncnn2c1=O | 6% | 11% | 20µM* | 3.2µM* | ?
CC(=O)Nc1ccn(C2OC(C(COC(C)=O)NC(=O)C(COCc3ccccc3)NC(=O)OC(C)(C)C)C(OC(C)=O)C2OC(C)=O)c(=O)n1 (centres undefined) | . | . | -16% | . | 13%
O=C(O)/C=C/C(=O)NCc1ccccc1 | 10% | -3% | -8% | ? | 49%
COc1ccccc1CN1CCCC(C(=O)N2CCCCC2)C1 (centres undefined) | 13% | 45µM* | 1.8µM* | 18µM* | 71µM*
COc1ccc(N2CCN(C(=O)c3csc4ccccc34)CC2)cc1 | -3% | -30% | ? | 20µM* | -25%
N#Cc1c([N+](=O)[O-])cc([N+](=O)[O-])cc1S(=O)(=O)Cc1ccccc1 | -10% | ? | 79µM* | ? | -38%
Cc1ccc(CCNC(=O)CCCn2c(=O)c3ccccc3n(CC(=O)Nc3cc(Cl)ccc3C)c2=O)cc1 | . | 15% | -8% | 27%[59 µM] | 64%
C=CCc1cccc(/C=N/NC(=O)CCCNc2ccc(C)cc2)c1O | -12% | 32µM* | ? | -12%[59 µM] | ?
CCN(c1ccccc1)S(=O)(=O)c1cc(C(=O)O)ccc1C | ? | 50µM* | -24% | 1%[0.501 µM] | 8%
COc1ccc(C2Nc3ccccc3C(=O)N2c2ccccc2F)cc1COc1ccc(NC(C)=O)cc1 (centres undefined) | . | . | -12%[57.1 µM] | . | -5%[57 µM]
C[N+](C)(C)CCN(Cc1ccc(Cl)cc1)c1ccccn1 | 2% | 50µM* | -35% | 11%[59 µM] | 23%
COc1ccc(CNC(=O)COC(=O)c2cc(C)nc3ccccc23)cc1 | 1% | . | -19% | . | 10%
FC(F)(F)Oc1ccc(NC(=S)NCCCN2CCOCC2)cc1 | 5% | -19% | -14% | 50µM* | -1%
O=C(O)CSC1=NS(=O)(=O)c2ccccc21 | . | . | 18µM* | . | ?
COc1cc(NC(=O)Cn2cc(C(=O)c3ccc(F)cc3)c(=O)c3ccc(C)nc32)cc(OC)c1 | . | 9%[57.1 µM] | -14% | -15%[59 µM] | 31%
CCCC(=O)Nc1nc(C)c(-c2csc(Nc3ccccc3OC)n2)s1 | -2% | ? | ? | ? | -11%
